# Data reported in PubChem BioAssay (NCI).
# About 79,000 compounds went through this panel and 15% of them were active in at least one assay; those are over-represented in the sample as a whole. Values without a mark were called inactive. Rule as the data show it: active = growth inhibition above about 70%; inactive = the rest.
# Assay: NCI Yeast Anticancer Drug Screen. Data for the rad52 strain (AID 147);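 also: 0% = growth of vehicle-treated control cultures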
# Conditions: S. cerevisiae rad52 mutant growth inhibition; at 1.2 µM; stronger effect = higher value
# Outline: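 Yeast strain carrying a DNA damage repair alteration was exposed to test compounds. Growth inhibition was measured relative to vehicle-treated controls.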
row,Compound,growth inhibition [%]
1,O=P(NC1CCCCC1)(OCc1ccccc1)OCc1ccccc1,-1
2,COc1oc(C(=O)NC2CCCCC2)c(-c2ccc(Cl)cc2)c1S(=O)(=O)c1ccccc1,-5
3,CCOc1ccc(NC(=O)C2=C(C)NC(C)=C(C(=O)Nc3ccc(OCC)cc3)C2c2cccc([N+](=O)[O-])c2)cc1,-2
4,CC1(C)CC(=O)C(/C=N/c2nc(-c3ccccc3)cs2)=C(O)C1,1
5,COc1nc2c(c(=O)n1C)N=C(c1ccccc1)[C@H](C(CC(=O)c1ccccc1)c1ccccc1)C(c1ccccc1)N2 (stereo not given in full),-2
6,Nc1ncnc2c1ncn2C1OC(CO)CC1O (stereo not given),-20
7,CCOC(=O)C1N=[N+](c2ccccc2)C(=O)/C1=C\n1c(=S)[nH]c2ccc([N+](=O)[O-])cc21 (stereo not given),0
8,CNC(=O)OCc1c(COC(=O)NC)c2n(c1C)-c1ccc(OC)cc1CCC2,-18
9,Cc1ccc(CC2(OCCN(C)C)CCC(C(C)(C)C)CC2)cc1 (stereo not given),8
10,CCCC/C=C/C(C)(C(=O)OCC)C(=O)OCC,-5
11,O=C(/C=C(/c1ccccc1)N1CCCCC1)c1ccccc1,0
12,CCc1nc2ccc(NCCN(C)C)c3c(=O)c4ccccc4n1c23,12
13,Cc1sc2ccc3ccccc3c2[n+]1C,-3
14,COc1c(O)c(C=O)c(Br)c(C=O)c1O,2
15,Cc1ccc(Cl)cc1NC(=O)OCCN(C)C(=O)Nc1cc(Cl)ccc1C,7

# Same assay, conditions: S. cerevisiae rad52 mutant growth inhibition; at 3.7 µM; stronger effect = higher value
row,Compound,growth inhibition [%]
1,O=P(NC1CCCCC1)(OCc1ccccc1)OCc1ccccc1,4
2,COc1oc(C(=O)NC2CCCCC2)c(-c2ccc(Cl)cc2)c1S(=O)(=O)c1ccccc1,7
3,CCOc1ccc(NC(=O)C2=C(C)NC(C)=C(C(=O)Nc3ccc(OCC)cc3)C2c2cccc([N+](=O)[O-])c2)cc1,0
4,CC1(C)CC(=O)C(/C=N/c2nc(-c3ccccc3)cs2)=C(O)C1,5
5,COc1nc2c(c(=O)n1C)N=C(c1ccccc1)[C@H](C(CC(=O)c1ccccc1)c1ccccc1)C(c1ccccc1)N2 (stereo not given in full),13
6,Nc1ncnc2c1ncn2C1OC(CO)CC1O (stereo not given),-10
7,CCOC(=O)C1N=[N+](c2ccccc2)C(=O)/C1=C\n1c(=S)[nH]c2ccc([N+](=O)[O-])cc21 (stereo not given),1
8,CNC(=O)OCc1c(COC(=O)NC)c2n(c1C)-c1ccc(OC)cc1CCC2,-24
9,Cc1ccc(CC2(OCCN(C)C)CCC(C(C)(C)C)CC2)cc1 (stereo not given),3
10,CCCC/C=C/C(C)(C(=O)OCC)C(=O)OCC,-5
11,O=C(/C=C(/c1ccccc1)N1CCCCC1)c1ccccc1,3
12,CCc1nc2ccc(NCCN(C)C)c3c(=O)c4ccccc4n1c23,39
13,Cc1sc2ccc3ccccc3c2[n+]1C,-14
14,COc1c(O)c(C=O)c(Br)c(C=O)c1O,6
15,Cc1ccc(Cl)cc1NC(=O)OCCN(C)C(=O)Nc1cc(Cl)ccc1C,-12
